In all, about 410,000 compounds went through this assay and about 18,000 (4.4%) were called active. About 7% were inconclusive and are not listed. No stated cut-off is given here; in the data, active means activity change below about -60%; inconclusive means no clear call, values can overlap the other calls; inactive means above about -39%. The entries come from a sample that favours actives as a whole.
assay: qHTS Assay for inhibitors of the human cytomegalovirus (HCMV); details: HFF cells, HCMV-luciferase reporter, 72 h; at 57.5 µM; hits give low values
How it was run: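 Steps: HFFs plated, 16 h 37C; compounds added; HCMV-luciferase added to MOI 1 PFU/cell; 72 h 37C; OneGlo reagent, 5 min room temperature; luminescence read, normalized to controls.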
On the % scale 0 is the no-effect control and ±100 the full control effect.

**Q.** Which activity change, negative = inhibition does the source give for `COc1cc(OC)c(C2C=C(C(=O)O)Nc3ncnn32)cc1OC` (stereo unspecified) here?
**A.** The activity change, negative = inhibition was 6.4% (inactive).

**Q.** For `CC(=O)c1c(C)oc2ccc(NS(=O)(=O)c3ccccc3)cc12`, which activity change, negative = inhibition is on record?
**A.** The activity change, negative = inhibition was -24.7% (inactive).

**Q.** With `CC(C)(C)c1cc(C(=O)N/N=C/c2ccc([N+](=O)[O-])s2)n[nH]1` as the compound, how does the activity change, negative = inhibition read?
**A.** The activity change, negative = inhibition was -73.9% (active).

**Q.** Which activity change, negative = inhibition does the source give for `Cc1cc2n(n1)C(c1cc(C(C)(C)C)c(O)cc1O)Nc1ccccc1-2` (stereo unspecified) here?
**A.** The activity change, negative = inhibition was -23.1% (inactive).

**Q.** For `OCCC1CN(Cc2ccc3nsnc3c2)CCN1C1CCCC1` (stereo unspecified), which activity change, negative = inhibition is on record?
**A.** The activity change, negative = inhibition was -14.5% (inactive).

**Q.** For `CCCc1c(C(=O)Nc2ccc(F)cc2)cnn1-c1ccccc1`, which activity change, negative = inhibition is on record?
**A.** The activity change, negative = inhibition was 64.5% (inactive).

**Q.** With `Cc1cc(C(=O)NC2CC(C)(C)Cc3c2cnn3-c2ccccc2)n[nH]1` (stereo unspecified) as the compound, how does the activity change, negative = inhibition read?
**A.** Its activity change, negative = inhibition is -4.62% (inactive).

**Q.** Which activity change, negative = inhibition does the source give for `CN(C)S(=O)(=O)c1ccc(C(=O)NCC(C)(C)N2CCOCC2)cc1` here?
**A.** The activity change, negative = inhibition was -39.4% (inactive).

**Q.** For `CCOC(=O)CSc1ccccn1`, which activity change, negative = inhibition is on record?
**A.** The activity change, negative = inhibition was -102% (active).

**Q.** With `Cc1ncoc1C(=O)N1CCCC(C(=O)c2ccc3c4c(cccc24)CC3)C1` (stereo unspecified) as the compound, how does the activity change, negative = inhibition read?
**A.** Its activity change, negative = inhibition is -68.2% (active).

**Q.** With `COc1ccc(CN2CCOC2=O)cc1OC` as the compound, how does the activity change, negative = inhibition read?
**A.** The activity change, negative = inhibition was -13.1% (inactive).

**Q.** Which activity change, negative = inhibition does the source give for `O=c1cc2nc(-c3ccccc3)nc(SCCOc3ccc(Cl)cc3)n2[nH]1` here?
**A.** The activity change, negative = inhibition was 5.21% (inactive).

**Q.** Which activity change, negative = inhibition does the source give for `Cc1ccc(Cn2c(=O)n(Cc3nc(-c4ccccc4)no3)c(=O)c3cc4c(cc32)OCO4)cc1` here?
**A.** The activity change, negative = inhibition was -3.37% (inactive).

**Q.** For `C[C@H](CO)N1C[C@H](C)[C@@H](CN(C)C(=O)Nc2ccccc2F)OCc2cn(nn2)CCCC1=O`, which activity change, negative = inhibition is on record?
**A.** The activity change, negative = inhibition was -6.88% (inactive).

**Q.** For `COc1ccc(-c2nnc(SC(=O)N3c4ccccc4Sc4ccccc43)o2)cc1`, which activity change, negative = inhibition is on record?
**A.** The activity change, negative = inhibition was 10.6% (inactive).

**Q.** For `CC1CCN(C(=O)c2ccc3c(c2)NC(=O)CN3)CC1`, which activity change, negative = inhibition is on record?
**A.** Its activity change, negative = inhibition is -12.7% (inactive).

**Q.** For `CCOC(=O)NN1C(=O)c2ccccc2NC1c1ccccc1O` (stereo unspecified), which activity change, negative = inhibition is on record?
**A.** Its activity change, negative = inhibition is 54.6% (inactive).

**Q.** Which activity change, negative = inhibition does the source give for `CCCCN(CC)CCCNC(=O)CS(=O)(=O)Cc1nc(-c2cccc(OC)c2)oc1C` here?
**A.** The activity change, negative = inhibition was 29.6% (inactive).

**Q.** Which activity change, negative = inhibition does the source give for `CCOC(=O)C1CCCN(C(=O)c2ccc(-n3ccc4ccccc43)s2)C1` (stereo unspecified) here?
**A.** The activity change, negative = inhibition was 7.94% (inactive).

**Q.** With `COc1ccc(-c2c(C)nn3c(N4CCC(C(=O)NCCC(C)C)CC4)cc(C)nc23)cc1OC` as the compound, how does the activity change, negative = inhibition read?
**A.** The activity change, negative = inhibition was 1.6% (inactive).

**Q.** Which activity change, negative = inhibition does the source give for `CC(C)CCNC(=O)CSc1nc2ccccc2nc1Cc1ccc(Cl)cc1` here?
**A.** The activity change, negative = inhibition was -7.66% (inactive).

**Q.** Which activity change, negative = inhibition does the source give for `c1ccc2c(c1)OCC(CNc1ncnc3nc[nH]c13)O2` (stereo unspecified) here?
**A.** The activity change, negative = inhibition was -61.6% (active).

**Q.** With `CN(c1ccc2nc3ccccc3c(=O)n2n1)C1CCCCC1` as the compound, how does the activity change, negative = inhibition read?
**A.** The activity change, negative = inhibition was -90% (active).

**Q.** Which activity change, negative = inhibition does the source give for `Cc1ccc(C)c(N2CCN(C(=O)Cc3c(C(=O)O)c(C)cn3C)CC2)c1` here?
**A.** Its activity change, negative = inhibition is 7.89% (inactive).

**Q.** Which activity change, negative = inhibition does the source give for `O=C(COC(=O)CCc1c[nH]c2ccccc12)Nc1cccc(Cl)c1` here?
**A.** The activity change, negative = inhibition was -16% (inactive).

**Q.** For `Cc1cccc(NC(c2cccc(F)c2)c2ccc3ccc(C)nc3c2O)n1` (stereo unspecified), which activity change, negative = inhibition is on record?
**A.** The activity change, negative = inhibition was 84.7% (inactive).

**Q.** For `CC1=NN(C(=O)c2ccc(Br)cc2)C(O)(c2ccccc2)C1` (stereo unspecified), which activity change, negative = inhibition is on record?
**A.** The activity change, negative = inhibition was -17.6% (inactive).

**Q.** Which activity change, negative = inhibition does the source give for `COc1ccc(NC(=O)Nc2cccc(-c3noc(C)n3)c2)cc1` here?
**A.** The activity change, negative = inhibition was -15.1% (inactive).

**Q.** For `Cc1ccccc1S(=O)(=O)N[C@H]1CC[C@@]23CCCN2C(=O)CCC[C@H]3[C@H]1C`, which activity change, negative = inhibition is on record?
**A.** The activity change, negative = inhibition was -19.4% (inactive).

**Q.** For `CCOC(=O)c1c(NC(=O)c2ccc(S(=O)(=O)N3CCCC(C)C3)cc2)sc2c1CCN(C(C)C)C2` (stereo unspecified), which activity change, negative = inhibition is on record?
**A.** Its activity change, negative = inhibition is -62.5% (active).

**Q.** Which activity change, negative = inhibition does the source give for `COC(=O)c1ccc(NC(=O)CN(c2ccc(C)cc2)S(=O)(=O)c2c(C)n[nH]c2C)cc1` here?
**A.** Its activity change, negative = inhibition is 30% (inactive).

**Q.** With `CCn1c2c(c(=O)n3ncc(C(=O)N4CCN(c5ccccc5)CC4)c13)CN(Cc1ccc(OC)cc1)CC2` as the compound, how does the activity change, negative = inhibition read?
**A.** Its activity change, negative = inhibition is 17.6% (inactive).

**Q.** For `Cc1ccc(Cl)cc1N1CCN(C(=O)c2cnc3c(-c4ccc(F)cc4)c(C)nn3c2C)CC1`, which activity change, negative = inhibition is on record?
**A.** The activity change, negative = inhibition was 7.36% (inactive).

**Q.** For `CCN(CC)S(=O)(=O)c1ccc2c(c1)N(CC(=O)NCc1ccccc1)C(=O)CS2`, which activity change, negative = inhibition is on record?
**A.** The activity change, negative = inhibition was -9.16% (inactive).

**Q.** Which activity change, negative = inhibition does the source give for `Cc1ccc(C(=O)COC(=O)C(Cc2c[nH]c3ccccc23)NC(=O)c2ccc(Br)cc2)cc1` (stereo unspecified) here?
**A.** The activity change, negative = inhibition was 0% (inactive).

**Q.** Which activity change, negative = inhibition does the source give for `N#C/C(=C(/O)COC(=O)COc1ccc(Cl)cc1)c1nc2ccccc2[nH]1` here?
**A.** The activity change, negative = inhibition was -101% (active).

**Q.** Which activity change, negative = inhibition does the source give for `O=C(NCc1ccc(F)cc1)c1ccc2nc(N3CCCCC3)sc2c1` here?
**A.** Its activity change, negative = inhibition is 65.5% (inactive).

**Q.** With `COc1ccccc1NC(=O)CSc1nnc(CNC(=O)c2ccccc2F)o1` as the compound, how does the activity change, negative = inhibition read?
**A.** The activity change, negative = inhibition was -5.51% (inactive).

**Q.** With `CCS(=O)(=O)N1CCc2cc(C(=O)NCc3ccc(C)cc3)ccc21` as the compound, how does the activity change, negative = inhibition read?
**A.** Its activity change, negative = inhibition is -3.25% (inactive).

**Q.** For `CC(=NNC(=S)N1CCCCCC1)c1ccccn1`, which activity change, negative = inhibition is on record?
**A.** Its activity change, negative = inhibition is -98.7% (active).

**Q.** For `Cc1cccn2c(=O)c3cc(C#N)c(=NC(=O)c4cccnc4)n(CC4CCCO4)c3nc12` (stereo unspecified), which activity change, negative = inhibition is on record?
**A.** Its activity change, negative = inhibition is 2.74% (inactive).

**Q.** For `C=CCC1(CC=C)CCCN1C(=O)c1cc(COc2ccc(-n3cncn3)cc2)on1`, which activity change, negative = inhibition is on record?
**A.** Its activity change, negative = inhibition is -87.7% (active).

**Q.** With `CCn1c(-c2cc(OC)ccc2OC)csc1=Nc1c(C)n(C)n(-c2ccccc2)c1=O` as the compound, how does the activity change, negative = inhibition read?
**A.** Its activity change, negative = inhibition is -25.8% (inactive).

**Q.** With `CCOC(=O)C(C)n1cnc2scc(-c3ccc(C)c(C)c3)c2c1=O` (stereo unspecified) as the compound, how does the activity change, negative = inhibition read?
**A.** Its activity change, negative = inhibition is -39.3% (inactive).

**Q.** Which activity change, negative = inhibition does the source give for `O=C(NCc1ccc(F)cc1)c1ccc(Cn2c(SCc3ccc(F)cc3)nc3cccnc32)cc1` here?
**A.** Its activity change, negative = inhibition is 16% (inactive).

**Q.** With `Cc1ccc(Cn2c(C)c3cnn(CC(=O)NCc4ccccc4)c(=O)c3c2C)cc1` as the compound, how does the activity change, negative = inhibition read?
**A.** Its activity change, negative = inhibition is -4.95% (inactive).

**Q.** Which activity change, negative = inhibition does the source give for `COc1ccc(OC)c(-c2nc(C(N)=O)c3c(n2)n(-c2ccc4c(c2)OCO4)c(=O)n3C)c1` here?
**A.** Its activity change, negative = inhibition is 3.83% (inactive).

**Q.** Which activity change, negative = inhibition does the source give for `CCOC(=O)CN(C(=O)COc1nc(-c2ccccc2)cc(C)c1C#N)c1ccc(F)cc1` here?
**A.** The activity change, negative = inhibition was -37.6% (inactive).

**Q.** With `O=C(COc1ccccc1F)OCc1cc(=O)n2nc(C3CCCCC3)sc2n1` as the compound, how does the activity change, negative = inhibition read?
**A.** Its activity change, negative = inhibition is 11.6% (inactive).

**Q.** For `CCc1nn(CC(=O)Nc2cccc(C)c2C)c(=O)c2cc3sccc3n12`, which activity change, negative = inhibition is on record?
**A.** The activity change, negative = inhibition was -1.56% (inactive).

**Q.** Which activity change, negative = inhibition does the source give for `Cc1ccc(CN2COc3cc(C)c4c(oc(=O)c5ccccc54)c3C2)cc1` here?
**A.** Its activity change, negative = inhibition is 8.87% (inactive).

**Q.** With `Cc1nn(-c2ccccc2)c2c1C(c1cccc([N+](=O)[O-])c1)N(c1ccccc1)C(=O)N2` (stereo unspecified) as the compound, how does the activity change, negative = inhibition read?
**A.** Its activity change, negative = inhibition is -9.36% (inactive).

**Q.** With `Cc1ccccc1C(=O)Nc1cc(C)c(O)c(-c2nc3ccccc3o2)c1` as the compound, how does the activity change, negative = inhibition read?
**A.** Its activity change, negative = inhibition is -13.9% (inactive).

**Q.** Which activity change, negative = inhibition does the source give for `CC1=C(c2ccc(Cl)cc2)S(=O)(=O)N=C1N1CCN(c2cc(C)ccc2C)CC1` here?
**A.** The activity change, negative = inhibition was 8.61% (inactive).

**Q.** With `Cc1cc(Cl)ccc1NC(=O)Cc1ccc(NC(=O)N2CCCCc3ccccc32)cc1` as the compound, how does the activity change, negative = inhibition read?
**A.** The activity change, negative = inhibition was 25.1% (inactive).

**Q.** Which activity change, negative = inhibition does the source give for `COc1ccc(C(=O)c2oc3ccccc3c2NC(=O)COc2cccc(C)c2)cc1` here?
**A.** Its activity change, negative = inhibition is 9.86% (inactive).

Reference: PubChem BioAssay AID1259415 (National Center for Advancing Translational Sciences (NCATS), 2018)
